# ± gives the standard deviation of the averaged measurements. Of roughly 6,500 targets only a part is listed; those with the largest changes were picked by preference.
# Columns and labels:
# Test in all cases: NP40-soluble protein abundance relative to vehicle (solubility fold change) (ratio); higher = more soluble protein in presence of ATP
# [1] = target: T1, A6NG45|Q13162 (UniProt Q13162)
# T1 sequence (whole entry): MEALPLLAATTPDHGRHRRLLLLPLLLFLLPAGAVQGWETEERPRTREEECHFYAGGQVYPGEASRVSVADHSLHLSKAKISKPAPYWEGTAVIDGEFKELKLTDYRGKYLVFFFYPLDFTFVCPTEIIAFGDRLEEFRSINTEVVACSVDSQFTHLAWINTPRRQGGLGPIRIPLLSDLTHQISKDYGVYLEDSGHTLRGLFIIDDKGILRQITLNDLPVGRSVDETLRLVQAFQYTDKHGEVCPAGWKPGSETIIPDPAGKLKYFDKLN
# Summary of the method: (§1)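 Jurkat crude lysate prepared with a Dounce homogeniser was treated at eight concentrations spanning 0.1 to 10 mM, 10 min at room temperature then 3 min at 37 °C. Solubilisation with 0.8% NP40 and benzonase and ultracentrifugation preceded TMT labelling of the supernatant for LC-MS/MS. Fold change against the detergent-processed vehicle was determined per replicate from vsn-normalised intensities, across three independent experiments.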
# [2] = target: T2, E7ET89|Q86UW9|Q86UW9-2 (UniProt Q86UW9)
# T2 sequence (whole entry): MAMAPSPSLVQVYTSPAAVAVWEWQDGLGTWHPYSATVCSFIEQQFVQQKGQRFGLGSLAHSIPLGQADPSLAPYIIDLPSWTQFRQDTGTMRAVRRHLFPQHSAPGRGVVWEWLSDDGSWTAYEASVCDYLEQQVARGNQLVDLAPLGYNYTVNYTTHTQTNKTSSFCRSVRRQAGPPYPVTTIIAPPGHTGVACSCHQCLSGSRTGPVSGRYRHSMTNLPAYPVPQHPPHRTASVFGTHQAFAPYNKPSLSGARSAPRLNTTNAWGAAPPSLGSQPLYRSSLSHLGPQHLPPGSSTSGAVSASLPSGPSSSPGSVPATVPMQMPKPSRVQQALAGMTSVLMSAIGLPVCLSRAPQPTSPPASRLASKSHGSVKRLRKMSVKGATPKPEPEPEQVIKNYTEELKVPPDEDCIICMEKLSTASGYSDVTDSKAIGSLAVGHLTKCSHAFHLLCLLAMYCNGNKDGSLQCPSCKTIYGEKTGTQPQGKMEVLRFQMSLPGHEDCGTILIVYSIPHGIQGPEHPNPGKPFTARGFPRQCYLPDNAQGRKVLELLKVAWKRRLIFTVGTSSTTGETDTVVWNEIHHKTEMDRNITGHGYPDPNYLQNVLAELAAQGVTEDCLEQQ
# Summary of the method: as §1
# [3] = target: T3, F5GY05|A0A0D9SEJ5|Q96EK7 (UniProt Q96EK7)
# T3 sequence (whole entry): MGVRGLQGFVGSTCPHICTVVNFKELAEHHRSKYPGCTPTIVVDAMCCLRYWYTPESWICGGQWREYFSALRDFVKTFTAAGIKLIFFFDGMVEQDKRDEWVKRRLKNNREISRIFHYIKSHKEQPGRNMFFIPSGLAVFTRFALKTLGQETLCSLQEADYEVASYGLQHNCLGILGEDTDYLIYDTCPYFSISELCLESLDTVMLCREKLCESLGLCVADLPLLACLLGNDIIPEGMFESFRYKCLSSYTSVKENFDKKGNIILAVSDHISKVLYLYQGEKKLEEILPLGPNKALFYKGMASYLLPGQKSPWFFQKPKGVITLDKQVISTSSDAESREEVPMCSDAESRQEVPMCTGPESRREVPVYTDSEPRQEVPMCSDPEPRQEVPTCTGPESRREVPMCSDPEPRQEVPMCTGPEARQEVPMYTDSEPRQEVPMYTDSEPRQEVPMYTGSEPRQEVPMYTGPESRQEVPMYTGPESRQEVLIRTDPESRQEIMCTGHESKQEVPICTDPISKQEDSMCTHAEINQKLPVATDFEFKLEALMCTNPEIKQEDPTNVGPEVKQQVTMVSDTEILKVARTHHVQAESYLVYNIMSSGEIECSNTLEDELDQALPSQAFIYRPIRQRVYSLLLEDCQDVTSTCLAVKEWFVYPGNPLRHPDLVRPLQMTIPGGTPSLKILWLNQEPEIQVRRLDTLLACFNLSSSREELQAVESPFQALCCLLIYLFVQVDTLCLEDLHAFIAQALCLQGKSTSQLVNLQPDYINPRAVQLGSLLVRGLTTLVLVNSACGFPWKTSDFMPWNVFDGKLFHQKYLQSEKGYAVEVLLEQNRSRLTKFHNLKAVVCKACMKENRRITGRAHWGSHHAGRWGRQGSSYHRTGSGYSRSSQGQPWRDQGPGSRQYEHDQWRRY
# Summary of the method: as §1
# [4] = target: T4, F5H514|O95267|O95267-2 (UniProt O95267)
# T4 sequence (whole entry): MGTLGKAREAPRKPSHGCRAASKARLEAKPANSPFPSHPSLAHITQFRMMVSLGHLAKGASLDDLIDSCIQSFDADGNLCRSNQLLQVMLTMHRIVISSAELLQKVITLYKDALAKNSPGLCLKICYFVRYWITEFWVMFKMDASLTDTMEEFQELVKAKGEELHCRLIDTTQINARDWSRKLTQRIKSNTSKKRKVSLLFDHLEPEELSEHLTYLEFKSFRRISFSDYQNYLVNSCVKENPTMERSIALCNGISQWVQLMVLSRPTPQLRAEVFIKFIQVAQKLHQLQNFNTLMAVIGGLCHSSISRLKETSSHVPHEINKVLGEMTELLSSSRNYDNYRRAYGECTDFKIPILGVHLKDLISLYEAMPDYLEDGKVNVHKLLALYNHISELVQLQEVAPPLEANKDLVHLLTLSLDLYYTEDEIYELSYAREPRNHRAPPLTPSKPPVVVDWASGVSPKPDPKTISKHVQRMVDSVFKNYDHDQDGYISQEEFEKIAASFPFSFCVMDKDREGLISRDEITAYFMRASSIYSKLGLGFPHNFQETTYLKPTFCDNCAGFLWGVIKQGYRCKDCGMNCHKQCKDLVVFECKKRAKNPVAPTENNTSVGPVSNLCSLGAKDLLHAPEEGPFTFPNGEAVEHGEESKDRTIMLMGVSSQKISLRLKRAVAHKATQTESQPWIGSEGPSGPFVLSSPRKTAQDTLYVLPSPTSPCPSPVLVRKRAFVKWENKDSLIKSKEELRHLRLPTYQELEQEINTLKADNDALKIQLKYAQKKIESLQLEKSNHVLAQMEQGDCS
# Summary of the method: as §1
# [5] = target: T5, I3L0H8|Q9NUU7|Q9NUU7-2 (UniProt Q9NUU7)
# T5 sequence (whole entry): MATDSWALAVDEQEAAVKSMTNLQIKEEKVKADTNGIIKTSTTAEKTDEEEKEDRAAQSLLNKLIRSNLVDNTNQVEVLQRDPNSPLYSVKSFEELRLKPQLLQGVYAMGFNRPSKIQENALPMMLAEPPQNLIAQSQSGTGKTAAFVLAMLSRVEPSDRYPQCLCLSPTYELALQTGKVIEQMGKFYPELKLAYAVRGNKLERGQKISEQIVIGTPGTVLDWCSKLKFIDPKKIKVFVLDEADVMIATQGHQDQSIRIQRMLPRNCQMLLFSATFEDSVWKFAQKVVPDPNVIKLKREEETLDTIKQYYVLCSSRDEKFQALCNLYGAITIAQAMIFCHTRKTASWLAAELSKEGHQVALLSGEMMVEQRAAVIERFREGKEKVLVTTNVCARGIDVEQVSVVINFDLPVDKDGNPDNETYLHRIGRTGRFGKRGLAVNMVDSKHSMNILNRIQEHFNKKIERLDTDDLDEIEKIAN
# Summary of the method: as §1
# [6] = target: T6, J3KPS0|Q9NXW2 (UniProt Q9NXW2)
# T6 sequence (whole entry): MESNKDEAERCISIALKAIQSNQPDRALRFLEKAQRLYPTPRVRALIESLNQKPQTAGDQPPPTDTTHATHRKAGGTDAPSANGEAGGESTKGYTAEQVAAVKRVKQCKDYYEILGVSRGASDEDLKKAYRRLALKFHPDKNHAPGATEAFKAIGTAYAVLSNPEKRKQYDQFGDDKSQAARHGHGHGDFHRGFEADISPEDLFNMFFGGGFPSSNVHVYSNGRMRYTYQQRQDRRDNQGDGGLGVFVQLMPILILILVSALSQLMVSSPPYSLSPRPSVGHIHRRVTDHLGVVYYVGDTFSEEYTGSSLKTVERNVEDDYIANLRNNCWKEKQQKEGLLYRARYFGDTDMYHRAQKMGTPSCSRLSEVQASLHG
# Summary of the method: as §1
# [7] = target: T7, SNAP23 (UniProt O00161)
# T7 sequence (whole entry): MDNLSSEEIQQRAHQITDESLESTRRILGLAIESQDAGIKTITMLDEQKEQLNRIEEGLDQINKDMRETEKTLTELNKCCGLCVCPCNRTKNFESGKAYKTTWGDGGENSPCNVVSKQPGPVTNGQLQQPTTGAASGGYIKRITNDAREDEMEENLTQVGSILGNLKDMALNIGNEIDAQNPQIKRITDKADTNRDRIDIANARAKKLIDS
# Summary of the method: as §1
# [8] = target: T8, UniProt O14966|O14966-2
# T8 sequence (whole entry): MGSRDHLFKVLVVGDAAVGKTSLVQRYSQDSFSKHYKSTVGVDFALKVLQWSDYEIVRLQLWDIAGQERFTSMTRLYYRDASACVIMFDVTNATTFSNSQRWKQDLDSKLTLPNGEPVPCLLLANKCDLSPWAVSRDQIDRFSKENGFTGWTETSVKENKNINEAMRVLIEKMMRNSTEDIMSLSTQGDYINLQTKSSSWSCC
# Summary of the method: as §1
structure (smiles),measurement,setting,value
Nc1ncnc2c1ncn2[C@@H]1O[C@H](COP(=O)(O)OP(=O)(O)OP(=O)(O)O)[C@@H](O)[C@H]1O [adenosine triphosphate],NP40-soluble protein abundance,[1]; concentration: 1mM,1.07 ± 0.057
same,NP40-soluble protein abundance,[1]; concentration: 2mM,1.01 ± 0.042
same,NP40-soluble protein abundance,[1]; concentration: 4mM,0.975 ± 0.041
same,NP40-soluble protein abundance,[1]; concentration: 6mM,0.953 ± 0.07
same,NP40-soluble protein abundance,[1]; concentration: 8mM,1.03 ± 0.034
same,NP40-soluble protein abundance,[1]; concentration: 10mM,0.992 ± 0.033
same,NP40-soluble protein abundance,[2]; concentration: 1mM,0.936 ± 0.2
same,NP40-soluble protein abundance,[2]; concentration: 2mM,1.09 ± 0.15
same,NP40-soluble protein abundance,[2]; concentration: 4mM,1.05 ± 0.11
same,NP40-soluble protein abundance,[2]; concentration: 6mM,1.04 ± 0.039
same,NP40-soluble protein abundance,[2]; concentration: 8mM,1.03 ± 0.086
same,NP40-soluble protein abundance,[2]; concentration: 10mM,1.04 ± 0.035
same,NP40-soluble protein abundance,[3]; concentration: 1mM,1.03 ± 0.013
same,NP40-soluble protein abundance,[3]; concentration: 2mM,1.0493 ± 0.001
same,NP40-soluble protein abundance,[3]; concentration: 4mM,1.07 ± 0.017
same,NP40-soluble protein abundance,[3]; concentration: 6mM,1.06 ± 0.06
same,NP40-soluble protein abundance,[3]; concentration: 8mM,1.07 ± 0.02
same,NP40-soluble protein abundance,[3]; concentration: 10mM,1.08 ± 0.052
same,NP40-soluble protein abundance,[4]; concentration: 1mM,1.04 ± 0.12
same,NP40-soluble protein abundance,[4]; concentration: 2mM,1.09 ± 0.046
same,NP40-soluble protein abundance,[4]; concentration: 4mM,1.19 ± 0.15
same,NP40-soluble protein abundance,[4]; concentration: 6mM,1.21 ± 0.13
same,NP40-soluble protein abundance,[4]; concentration: 8mM,1.14 ± 0.065
same,NP40-soluble protein abundance,[4]; concentration: 10mM,1.24 ± 0.15
same,NP40-soluble protein abundance,[5]; concentration: 1mM,1.03 ± 0.02
same,NP40-soluble protein abundance,[5]; concentration: 2mM,1.03 ± 0.028
same,NP40-soluble protein abundance,[5]; concentration: 4mM,1 ± 0.03
same,NP40-soluble protein abundance,[5]; concentration: 6mM,1.02 ± 0.058
same,NP40-soluble protein abundance,[5]; concentration: 8mM,1.02 ± 0.012
same,NP40-soluble protein abundance,[5]; concentration: 10mM,1.02 ± 0.013
same,NP40-soluble protein abundance,[6]; concentration: 1mM,0.902 ± 0.035
same,NP40-soluble protein abundance,[6]; concentration: 2mM,0.898 ± 0.056
same,NP40-soluble protein abundance,[6]; concentration: 4mM,0.867 ± 0.058
same,NP40-soluble protein abundance,[6]; concentration: 6mM,0.846 ± 0.12
same,NP40-soluble protein abundance,[6]; concentration: 8mM,0.845 ± 0.11
same,NP40-soluble protein abundance,[6]; concentration: 10mM,0.833 ± 0.1
same,NP40-soluble protein abundance,[7]; concentration: 1mM,0.944 ± 0.077
same,NP40-soluble protein abundance,[7]; concentration: 2mM,0.947 ± 0.024
same,NP40-soluble protein abundance,[7]; concentration: 4mM,0.943 ± 0.021
same,NP40-soluble protein abundance,[7]; concentration: 6mM,1 ± 0.061
same,NP40-soluble protein abundance,[7]; concentration: 8mM,0.921 ± 0.02
same,NP40-soluble protein abundance,[7]; concentration: 10mM,0.883 ± 0.03
same,NP40-soluble protein abundance,[8]; concentration: 1mM,0.995 ± 0.072
same,NP40-soluble protein abundance,[8]; concentration: 2mM,1.01 ± 0.075
same,NP40-soluble protein abundance,[8]; concentration: 4mM,0.958 ± 0.099
same,NP40-soluble protein abundance,[8]; concentration: 6mM,1.03 ± 0.09
same,NP40-soluble protein abundance,[8]; concentration: 8mM,0.99 ± 0.1
same,NP40-soluble protein abundance,[8]; concentration: 10mM,1.01 ± 0.04

# Reference: the supplement of paper PMC6411743
